Activity calls are given as the source filed them.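 The calls were made as follows, unless noted: active = RAM network inhibition above 8.4% in each of two replicates, 3 SD over the compound average; inconclusive = above 8.4% inhibition in only one replicate; inactive = 8.4% inhibition or less in each replicate.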

One experiment can be described thus: inhibitors of the yeast RAM network, pilot screen, dse1pr::URA3 reporter, 5-FOA selection (AID 869;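 active = inhibition over a set limit, the all-compound mean plus 3 SD, in both replicate runs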;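 also: 0% = DMSO wells with no growth and 100% = 10 µM 1-NA-PP1 with full growth; RAM network block rescues cells from 5-FOA so hits raise OD615 growth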). Conditions: S. cerevisiae dse1pr::URA3 5-FOA growth, OD615, 2 d; at 10 µM; hits give high values; strain carries analog-sensitive mutant Cbk1 kinase.
In general, inhibition refers to the drop in the measured response relative to a control, in per cent. For the compound `Cc1cccc(NC(=O)c2cccnc2)c1`, the inhibition was 0.405% (inactive).
Same read-out and setting: in the case of `O=C(CCCOc1ccccc1)Nc1ccc2c(c1)OCCO2` it was 1.16% (inactive).
The same measure, in the same setting: the result for `C=CCn1c(C(C)NC(=O)COC)nc2ccccc21` (stereo not given) reads 0.935% (inactive); that for `CCCC(=O)N1CCN(c2ccc(C(=O)c3ccc(OC)c(Br)c3)cc2F)CC1`, 1.3% (inactive); that for `CC(C)Cc1cc(C(=O)Nc2ccc(F)cc2F)no1`, 0.505% (inactive).
Consider `CN1CCN(CCNC(=O)c2cc3c(=O)n(C)c4ccccc4c3n2C)CC1`, for which the inhibition was 0.755% (inactive).
Turning to `Cn1nc(-c2ccc(Cl)cc2)c2cc(C(=O)NCCCN3CCCC3)sc21`, the inhibition is 1.23% (inactive).
Consider `CCOC(=O)c1c(C)oc2cc(Br)c(OC(C)C(=O)OCC)cc12` (stereo not given), for which the inhibition is 1.76% (inactive).
Still for that read-out and setting: in the case of `O=C(C1CC1)N1CCc2cc(Br)cc(S(=O)(=O)NCc3ccc4c(c3)OCO4)c21` it was 1.23% (inactive); in that of `COc1ccc(OC)c(NC2c3ccccc3C(=O)N2Cc2ccc3c(c2)OCO3)c1` (stereo not given), 0.2% (inactive); in that of `CC1CCN(S(=O)(=O)c2ccc3c(c2)oc(=O)n3CC(=O)NCc2ccc3c(c2)OCO3)CC1`, 3.27% (inactive).
Still for that read-out and setting: in the case of `COc1cccc(-n2nnc3c(=O)n(Cc4cccc(C)c4)cnc32)c1` it was 0.335% (inactive); in that of `CCc1cc2c(NCC3CCCO3)ncnc2s1` (stereo not given), 0.34% (inactive); in that of `Cc1ccc(-n2nc3ccc(N)cc3n2)cc1`, 2.38% (inactive).
Consider `COc1ccc(N2C(=O)C3CCCN3C2c2ccc(Cl)cc2)cc1` (stereo not given), for which the inhibition is 1.7% (inactive).
Still for that read-out and setting: in the case of `CCOC(=O)c1ccc(NCn2c(=O)oc3ccccc32)cc1` it was -0.385% (inactive).
In the case of `Cc1cccc(-n2ncc3c(N4CCC(C)CC4)ncnc32)c1`, the inhibition was -0.31% (inactive).
Take `CCOC(=O)c1ccc(N2C(=O)C3ON(c4ccccc4)C(c4ccco4)C3C2=O)cc1` (stereo not given): the inhibition is 1.73% (inactive).
Same read-out and setting: the result for `O=C(C1COc2ccccc2O1)N1CCn2c(nc3ccccc32)C1` (stereo not given) reads 1.85% (inactive); that for `CN(CC(=O)N1CC=C(c2ccccc2)CC1)S(=O)(=O)c1ccc2c(c1)c(=O)n(C)c(=O)n2C`, 0.26% (inactive); that for `CSC1=NCCN1C(=O)COc1ccccc1`, 1.57% (inactive).
On the same count and under the same terms, the result for `CC(C)NC(=O)c1ccc(CS(=O)(=O)c2ccc(Br)cc2)o1` reads 1.95% (inactive); that for `Cc1ccc(-n2ncc3c(=O)[nH]c(SCC(=O)N4CCCC4)nc32)cc1C`, 1.81% (inactive).
As to `O=c1[nH]c(NC2CCCCC2)nnc1Cc1ccccc1`, the inhibition was 2.53% (inactive).
Turning to `COc1ccc(N2CCN(Cc3nc4c(c(=O)[nH]c(=O)n4C)n3Cc3cccc(Cl)c3)CC2)cc1`, the inhibition was 1.39% (inactive).
Still for that read-out and setting: in the case of `Cc1nc2scc(-c3cccs3)c2c(=O)o1` it was 1.73% (inactive); in that of `CCC1Oc2nc(SC)nnc2-c2ccccc2N1C(=O)c1ccccc1` (stereo not given), 1.03% (inactive).
Still for that read-out and setting: in the case of `O=C(CSc1nc2ccccc2c(=O)n1-c1ccccc1)N1CCN(CCO)CC1` it was 0.595% (inactive); in that of `O=c1oc(-c2cccnc2)nc2ccccc12`, 0.595% (inactive); in that of `CN(C)CCNC(=O)c1cc2c(=O)n(C)c3ccccc3c2n1C`, 1.12% (inactive).
Still for that read-out and setting: in the case of `CNC(=O)c1c(NC(=O)c2ccc(S(=O)(=O)N3CCOCC3)cc2)sc2c1CCC2` it was 0.78% (inactive).
For the compound `O=C1c2ccccc2CCC1C(O)c1ccccn1` (stereo not given), the inhibition was 2.49% (inactive).
On the same count and under the same terms, in the case of `CCCCCSc1nc2c(c(=O)[nH]c(=O)n2C)n1CC` it was 1.18% (inactive).
Turning to `COC(=O)c1cc(NC(=O)c2nccnc2C(=O)O)cc(C(=O)OC)c1`, the inhibition was -0.12% (inactive).
On to `O=C(CC1Sc2ccccc2NC1=O)Nc1cccc(C(=O)O)c1` (stereo not given), for which the inhibition was 1.14% (inactive).
On to `Cc1cccc(NC(=O)COc2ccc(Br)cc2C)n1`, for which the inhibition is 0.655% (inactive).
As to `COc1cc(C(=O)Nc2ccc(N(C)C)cc2)cc(OC)c1OC`, the inhibition was 1.14% (inactive).
Turning to `CC1Cc2nc(SCC(=O)NCc3ccco3)n(-c3ccccc3)c(=O)c2S1` (stereo not given), the inhibition is 0.405% (inactive).
The same measure, in the same setting: the result for `O=C(Nc1cccc(Br)c1)c1cc2ccccc2o1` reads 0.03% (inactive); that for `CCOCCCNC(=O)C(NC(=O)CNC(C)=O)c1ccc(Cl)cc1` (stereo not given), 2.1% (inactive).

A short description of a further experiment: RAM signaling pathway blockade in yeast – S. cerevisiae, Pdr1DBD-CYC8 efflux-inhibited sensitized strain, primary screen (AID 1298).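 Also: 0% = DMSO untreated cells without growth and 100% = 10 µM 1-NA-PP1 full growth; higher means more yeast growth rescued from 5-FOA killing.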 Conditions: S. cerevisiae cbk1-as DSE1-URA3 strain, 5-FOA growth OD615, 2 d; at 50 µM; hits give high values.
For the compound `Cc1cccc(NC(=O)c2cccnc2)c1`, the RAM network inhibition is 5.69% (inactive).
Regarding `O=C(CCCOc1ccccc1)Nc1ccc2c(c1)OCCO2`, the RAM network inhibition is 3.58% (inactive).
On the same count and under the same terms, the result for `C=CCn1c(C(C)NC(=O)COC)nc2ccccc21` (stereo not given) reads 3.54% (inactive); that for `CCCC(=O)N1CCN(c2ccc(C(=O)c3ccc(OC)c(Br)c3)cc2F)CC1`, 4.76% (inactive).
With `CC(C)Cc1cc(C(=O)Nc2ccc(F)cc2F)no1`, the RAM network inhibition was 0.21% (inactive).
On to `CN1CCN(CCNC(=O)c2cc3c(=O)n(C)c4ccccc4c3n2C)CC1`, for which the RAM network inhibition is 1.04% (inactive).
Still for that read-out and setting: in the case of `Cn1nc(-c2ccc(Cl)cc2)c2cc(C(=O)NCCCN3CCCC3)sc21` it was 0.73% (inactive); in that of `CCOC(=O)c1c(C)oc2cc(Br)c(OC(C)C(=O)OCC)cc12` (stereo not given), 0.98% (inactive).
On the same count and under the same terms, the result for `O=C(C1CC1)N1CCc2cc(Br)cc(S(=O)(=O)NCc3ccc4c(c3)OCO4)c21` reads 5.72% (inactive).
For `COc1ccc(OC)c(NC2c3ccccc3C(=O)N2Cc2ccc3c(c2)OCO3)c1` (stereo not given), the RAM network inhibition is 5.4% (inactive).
`CC1CCN(S(=O)(=O)c2ccc3c(c2)oc(=O)n3CC(=O)NCc2ccc3c(c2)OCO3)CC1`: the RAM network inhibition is 2.06% (inactive).
Same read-out and setting: in the case of `COc1cccc(-n2nnc3c(=O)n(Cc4cccc(C)c4)cnc32)c1` it was 5.49% (inactive); in that of `CCc1cc2c(NCC3CCCO3)ncnc2s1` (stereo not given), 4.46% (inactive); in that of `Cc1ccc(-n2nc3ccc(N)cc3n2)cc1`, 2.79% (inactive).
On the same count and under the same terms, in the case of `COc1ccc(N2C(=O)C3CCCN3C2c2ccc(Cl)cc2)cc1` (stereo not given) it was 2.27% (inactive).
For the compound `CCOC(=O)c1ccc(NCn2c(=O)oc3ccccc32)cc1`, the RAM network inhibition is -0.1% (inactive).
On the same count and under the same terms, in the case of `Cc1cccc(-n2ncc3c(N4CCC(C)CC4)ncnc32)c1` it was 1.32% (inactive).
Turning to `CCOC(=O)c1ccc(N2C(=O)C3ON(c4ccccc4)C(c4ccco4)C3C2=O)cc1` (stereo not given), the RAM network inhibition was 4.07% (inactive).
In the case of `O=C(C1COc2ccccc2O1)N1CCn2c(nc3ccccc32)C1` (stereo not given), the RAM network inhibition is 4.61% (inactive).
Same read-out and setting: the result for `CN(CC(=O)N1CC=C(c2ccccc2)CC1)S(=O)(=O)c1ccc2c(c1)c(=O)n(C)c(=O)n2C` reads 5.04% (inactive); that for `CSC1=NCCN1C(=O)COc1ccccc1`, 2.21% (inactive).
Same read-out and setting: in the case of `CC(C)NC(=O)c1ccc(CS(=O)(=O)c2ccc(Br)cc2)o1` it was 4.82% (inactive); in that of `Cc1ccc(-n2ncc3c(=O)[nH]c(SCC(=O)N4CCCC4)nc32)cc1C`, 1.73% (inactive); in that of `O=c1[nH]c(NC2CCCCC2)nnc1Cc1ccccc1`, 1.52% (inactive).
The same measure, in the same setting: in the case of `COc1ccc(N2CCN(Cc3nc4c(c(=O)[nH]c(=O)n4C)n3Cc3cccc(Cl)c3)CC2)cc1` it was 1.83% (inactive); in that of `Cc1nc2scc(-c3cccs3)c2c(=O)o1`, 3.15% (inactive).
Turning to `CCC1Oc2nc(SC)nnc2-c2ccccc2N1C(=O)c1ccccc1` (stereo not given), the RAM network inhibition was 3.93% (inactive).
The same measure, in the same setting: in the case of `O=C(CSc1nc2ccccc2c(=O)n1-c1ccccc1)N1CCN(CCO)CC1` it was 1.04% (inactive); in that of `O=c1oc(-c2cccnc2)nc2ccccc12`, -0.11% (inactive); in that of `CN(C)CCNC(=O)c1cc2c(=O)n(C)c3ccccc3c2n1C`, -0.26% (inactive).
Consider `CNC(=O)c1c(NC(=O)c2ccc(S(=O)(=O)N3CCOCC3)cc2)sc2c1CCC2`, for which the RAM network inhibition is 4.58% (inactive).
On the same count and under the same terms, the result for `O=C1c2ccccc2CCC1C(O)c1ccccn1` (stereo not given) reads 1.24% (inactive).
As for `CCCCCSc1nc2c(c(=O)[nH]c(=O)n2C)n1CC`, the RAM network inhibition is -1.69% (inactive).
As for `COC(=O)c1cc(NC(=O)c2nccnc2C(=O)O)cc(C(=O)OC)c1`, the RAM network inhibition is -1.46% (inactive).
The same measure, in the same setting: the result for `O=C(CC1Sc2ccccc2NC1=O)Nc1cccc(C(=O)O)c1` (stereo not given) reads 4.51% (inactive).
Turning to `Cc1cccc(NC(=O)COc2ccc(Br)cc2C)n1`, the RAM network inhibition was 5.6% (inactive).
In the case of `COc1cc(C(=O)Nc2ccc(N(C)C)cc2)cc(OC)c1OC`, the RAM network inhibition is 2.49% (inactive).
As for `CC1Cc2nc(SCC(=O)NCc3ccco3)n(-c3ccccc3)c(=O)c2S1` (stereo not given), the RAM network inhibition was 6.31% (inactive).
Still for that read-out and setting: in the case of `O=C(Nc1cccc(Br)c1)c1cc2ccccc2o1` it was 3.48% (inactive); in that of `CCOCCCNC(=O)C(NC(=O)CNC(C)=O)c1ccc(Cl)cc1` (stereo not given), 2.91% (inactive).

These data come from PubChem BioAssay.
